The nature of assay [1]: qHTS assay to identify small molecule antagonists of the thyroid receptor (TR) signaling pathway (AID 743065). Note: nearly all actives have a fitted effect of over 55% in size. Note: potency is the fitted concentration of half-maximal effect. A digest of the protocol: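 Antagonism measured as loss of luciferase signal in GH3 cells stably carrying a TRE-luciferase reporter, co-treated with compound and T3 (1 nM final) for 23.5 h at 37 C. Viability was read in the same well by CellTiter-Fluor.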
Background: qHTS replaces the single test concentration by a dilution series.

Assay [2] relates to thyroid hormone receptor (rat, GH3 cells). Kind of assay: qHTS assay to identify small molecule agonists of the thyroid receptor (TR) signaling pathway (AID 743066; calls by dose curve).
The target in assay [3] is Estrogen receptor (Homo sapiens) (UniProt P03372). Kind of assay: qHTS assay to identify small molecule antagonists of the estrogen receptor alpha (ER-alpha) signaling pathway (AID 743069; active = well fitted curve in the direction sought with a large enough effect in the signal ratio in the repeat runs, not every such curve was filed as active; the % refers to the signal ratio; note: potency is the fitted concentration of half-maximal effect). A digest of the protocol: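 Fluorescence intensity from a beta-lactamase FRET substrate served as the read-out. Cells: HEK293 with stably integrated ER-alpha-UAS-bla reporter. Agonist 17beta-estradiol was co-added with compounds; incubation 18 hr at 37C, substrate 2 hr at room temperature.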

Assay [4] in a line: qHTS assay to identify small molecule antagonists of the estrogen receptor alpha (ER-alpha) signaling pathway - cell viability counter screen (AID 743074; calls by dose curve; note: nearly all actives have a fitted effect of over 45% in size).
Assay [5] has as its target Estrogen receptor (Homo sapiens) (UniProt P03372). Nature of the assay: qHTS assay to identify small molecule agonists of the estrogen receptor alpha (ER-alpha) signaling pathway (AID 743075; calls by dose curve).
Assay [6] has the same target. Kind of assay: qHTS assay to identify small molecule agonists of the estrogen receptor alpha (ER-alpha) signaling pathway using the BG1 cell line (AID 743079). Note: nearly all actives have a fitted effect of over 20% in size.
A short description of assay [7]: qHTS assay to identify small molecule antagonists of the estrogen receptor alpha (ER-alpha) signaling pathway using the BG1 cell line (AID 743080; calls by dose curve;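 note: BG1 cells stimulated with 17beta-estradiol alongside compound; nearly all actives have a fitted effect of over 25% in size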; note: potency is the fitted concentration of half-maximal effect). The procedure, abridged:
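BG1-Luc-4E2 cells (endogenous full-length ER-alpha, stable 4×ERE-luciferase) were starved 5 days in phenol-red-free medium with 10% charcoal-stripped FBS, plated 24 h, then given compound plus 17beta-estradiol for 21.5 h at 37 C; ONE-Glo luminescence read after 30 min.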

A short description of assay [8]: qHTS assay to identify small molecule antagonists of the estrogen receptor alpha (ER-alpha) signaling pathway using the BG1 cell line - cell viability counter screen (AID 743081).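 Note: compound given together with 17beta-estradiol as the ER stimulus; series mostly up to about 70 µM; nearly all actives have a fitted effect of over 45% in size.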
The target in assay [9] is Aromatase (Homo sapiens) (UniProt P11511). Kind of assay: qHTS assay to identify aromatase inhibitors (AID 743083). Note: series mostly up to about 70 µM; nearly all actives have a fitted effect of over 55% in size.
The nature of assay [10]: qHTS assay to identify aromatase inhibitors - cell viability counter screen (AID 743084).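 Note: cells stimulated with testosterone during compound exposure; nearly all actives have a fitted effect of over 55% in size.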
The target of assay [11] is Aryl hydrocarbon receptor (Homo sapiens) (UniProt P35869). Nature of the assay: qHTS assay to identify small molecule that activate the aryl hydrocarbon receptor (AhR) signaling pathway (AID 743085).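 For activation: HG2L7.5c1 human HepG2 liver cells with stably integrated DRE-driven firefly reporter; series mostly up to about 70 µM.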 Note: nearly all actives have a fitted effect of over 15% in size. Note: potency is the fitted concentration of half-maximal effect. A digest of the protocol:
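HepG2 cells (HG2L7.5c1) stably carrying a firefly luciferase reporter driven by 20 dioxin responsive elements were exposed to compound for 24 h at 37C after a 5 h settling period; luminescence rise (ONE-Glo) indicated activation.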

Assay [12] can be described thus: qHTS assay for small molecule agonists of the antioxidant response element (ARE) signaling pathway (AID 743202; active = well fitted activation curve with a large enough effect in the signal ratio in the repeat runs, not every such curve was filed as active; the % refers to the signal ratio; note: potency is the fitted concentration of half-maximal effect). A digest of the protocol:
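Beta-lactamase reporter activity, read as fluorescence intensity, reflects ARE/Nrf2 pathway induction in HepG2 cells after 16 h compound exposure at 37 C; substrate loading was 2 h at room temperature.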

Assay [13] can be described thus: qHTS assay for small molecule agonists of the antioxidant response element (ARE) signaling pathway - cell viability counter screen (AID 743203; calls by dose curve; note: nearly all actives have a fitted effect of over 55% in size). The procedure, abridged: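 Measured in the same wells as the beta-lactamase ARE reporter, this read-out is CellTiter-Glo luminescence from HepG2 ARE-bla cells given compounds for 16 hrs.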
Assay [14] in a line: qHTS assay for small molecule activators of the heat shock response signaling pathway - cell viability counter screen (AID 743209). Note: nearly all actives have a fitted effect of over 50% in size. A digest of the protocol: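 Same-well multiplex: after 2.5 h room-temperature incubation with LiveBLAzer B/G substrate and fluorescence reading, CellTiter-Glo reagent was added to HSE-bla HeLa cells that had received compound for 5 h at 37 C; luminescence read after 30 min.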

Assay [15] in a line: qHTS assay to identify small molecule agonists of the peroxisome proliferator-activated receptor delta (PPARd) signaling pathway - cell viability counter screen (AID 743211). Note: nearly all actives have a fitted effect of over 55% in size. The procedure, abridged:
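PPARd-bla HEK293H cells (UAS-beta-lactamase reporter) were treated with compounds for 17 h at 37 C. Viability was then read in the same wells by CellTiter-Glo luminescence after 30 min at room temperature.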

Assay [16] can be described thus: qHTS assay to identify small molecule that activate the aryl hydrocarbon receptor (AhR) signaling pathway - cell viability counter screen (AID 743086). Note: series mostly up to about 70 µM; nearly all actives have a fitted effect of over 45% in size. A digest of the protocol: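 Cytotoxicity counter screen: CellTiter-Fluor signal (30 min, 37 C) in 4000 HepG2 cells/well carrying the DRE-luciferase reporter, following 24 h compound exposure at 37 C.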
Assay [17] in a line: qHTS assay to identify small molecule antagonists of the peroxisome proliferator-activated receptor gamma (PPARg) signaling pathway - cell viability counter screen (AID 743194). Note: nearly all actives have a fitted effect of over 55% in size. The procedure, abridged:
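Viability was measured as CellTiter-Glo luminescence in GeneBLAzer PPARg UAS-bla HEK293H cells. These cells had been exposed 17 h at 37 C to compounds together with rosiglitazone at 50 nM final, with the beta-lactamase readout taken in the same wells.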

Assay [18] deals with Peroxisome proliferator-activated receptor gamma (Homo sapiens) (UniProt P37231). Nature of the assay: qHTS assay to identify small molecule agonists of the peroxisome proliferator-activated receptor gamma (PPARg) signaling pathway (AID 743094; active = well fitted activation curve with a large enough effect in the signal ratio in the repeat runs, not every such curve was filed as active; the % refers to the signal ratio). The procedure, abridged:
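Cell-based bla reporter, HEK293H background, PPARg-driven UAS. Pre-incubation 5 h, 37C, 5% CO2. Compound 17 h, 37C. Substrate 1 h RT; fluorescence.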

Assay [19] can be described thus: qHTS assay for small molecule activators of the heat shock response signaling pathway (AID 743210; active = well fitted activation curve with a large enough effect in the signal ratio in the repeat runs, with a control signal flat, not every such curve was filed as active; the % refers to the signal ratio;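 note: HeLa cells with beta-lactamase reporter driven by heat shock elements; series mostly up to about 63 µM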). The procedure, abridged:
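Fluorescence from a cleaved B/G FRET substrate (2.5 h, room temp) reports HSE-driven beta-lactamase in HeLa cells treated 5 h at 37 C with DMSO-dissolved compounds.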

The target in assay [20] is Peroxisome proliferator-activated receptor gamma (Homo sapiens) (UniProt P37231). Kind of assay: qHTS assay to identify small molecule antagonists of the peroxisome proliferator-activated receptor gamma (PPARg) signaling pathway (AID 743191; calls by dose curve; note: series mostly up to about 63 µM; nearly all actives have a fitted effect of over 30% in size). The procedure, abridged: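 Beta-lactamase reporter under UAS control in HEK293H PPARg-bla cells; compound treatment 17 h at 37C. Read-out: fluorescence intensity after 1 h room-temperature incubation with LiveBLAzer B/G FRET substrate.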

Drawing on PubChem BioAssay (Tox21), this text covers Potency and outcome for eleven molecules.

Values joined by “and” are separate entries in the source; they are usually repeats but may differ in a detail not shown here. Identical values can stand only once. Inconclusive results are not listed. Active and inactive are the calls of the source. Unless noted, calls come from the whole dose curve; as a rule, active = well fitted curve in the direction sought with a large enough effect in the repeat runs; inconclusive = weak or mixed curves; inactive = no such curve, though single readings can be large; an effect the other way counts as inactive or inconclusive.

Chain of Estrogen receptor (Homo sapiens) (P03372 whole entry, looked up): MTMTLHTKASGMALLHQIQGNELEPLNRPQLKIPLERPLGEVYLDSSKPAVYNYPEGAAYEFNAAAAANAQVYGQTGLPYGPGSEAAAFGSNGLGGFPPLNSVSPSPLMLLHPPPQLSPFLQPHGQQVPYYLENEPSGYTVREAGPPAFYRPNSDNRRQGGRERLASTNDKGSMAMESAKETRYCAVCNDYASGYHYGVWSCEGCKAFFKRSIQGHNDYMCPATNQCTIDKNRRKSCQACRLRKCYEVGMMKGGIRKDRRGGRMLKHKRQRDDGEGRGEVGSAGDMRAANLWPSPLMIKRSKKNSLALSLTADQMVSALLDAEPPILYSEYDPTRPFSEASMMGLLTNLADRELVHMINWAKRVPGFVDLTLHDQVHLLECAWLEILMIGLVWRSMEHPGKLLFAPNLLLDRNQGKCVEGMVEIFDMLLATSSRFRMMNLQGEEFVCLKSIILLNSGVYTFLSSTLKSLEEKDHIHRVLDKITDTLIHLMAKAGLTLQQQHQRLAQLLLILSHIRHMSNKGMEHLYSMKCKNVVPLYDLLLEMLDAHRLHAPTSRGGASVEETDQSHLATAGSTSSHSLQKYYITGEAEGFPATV
Chain of Peroxisome proliferator-activated receptor gamma (Homo sapiens) (P37231 whole entry, looked up): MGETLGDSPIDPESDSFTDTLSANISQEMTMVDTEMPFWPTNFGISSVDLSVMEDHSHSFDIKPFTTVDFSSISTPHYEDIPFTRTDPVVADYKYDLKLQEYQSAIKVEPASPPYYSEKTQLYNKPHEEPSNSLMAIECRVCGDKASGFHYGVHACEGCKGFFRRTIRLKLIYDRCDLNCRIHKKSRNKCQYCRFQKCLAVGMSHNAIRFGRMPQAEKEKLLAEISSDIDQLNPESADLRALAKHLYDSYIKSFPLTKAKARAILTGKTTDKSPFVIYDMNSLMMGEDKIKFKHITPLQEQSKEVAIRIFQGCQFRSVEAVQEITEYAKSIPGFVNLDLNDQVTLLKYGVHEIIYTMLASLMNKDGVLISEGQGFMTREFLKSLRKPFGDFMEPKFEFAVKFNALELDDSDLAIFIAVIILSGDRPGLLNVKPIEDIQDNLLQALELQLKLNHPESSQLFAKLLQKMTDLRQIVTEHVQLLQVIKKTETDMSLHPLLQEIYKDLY
Chain of Aromatase (Homo sapiens) (P11511 whole entry, looked up): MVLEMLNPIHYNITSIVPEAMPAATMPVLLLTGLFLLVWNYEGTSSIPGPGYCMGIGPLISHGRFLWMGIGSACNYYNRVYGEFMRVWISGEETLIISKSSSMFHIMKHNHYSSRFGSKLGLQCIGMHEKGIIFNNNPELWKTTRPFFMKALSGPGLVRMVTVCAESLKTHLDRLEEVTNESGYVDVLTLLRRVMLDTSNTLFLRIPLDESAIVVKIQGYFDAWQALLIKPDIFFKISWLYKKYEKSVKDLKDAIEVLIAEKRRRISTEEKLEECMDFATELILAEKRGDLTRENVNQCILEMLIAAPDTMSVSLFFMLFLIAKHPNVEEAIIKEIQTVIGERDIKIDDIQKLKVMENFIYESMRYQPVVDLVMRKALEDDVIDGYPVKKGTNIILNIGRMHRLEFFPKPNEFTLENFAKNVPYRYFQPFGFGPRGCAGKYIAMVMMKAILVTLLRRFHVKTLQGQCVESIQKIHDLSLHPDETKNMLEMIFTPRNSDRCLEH
Chain of Aryl hydrocarbon receptor (Homo sapiens) (P35869 whole entry, looked up): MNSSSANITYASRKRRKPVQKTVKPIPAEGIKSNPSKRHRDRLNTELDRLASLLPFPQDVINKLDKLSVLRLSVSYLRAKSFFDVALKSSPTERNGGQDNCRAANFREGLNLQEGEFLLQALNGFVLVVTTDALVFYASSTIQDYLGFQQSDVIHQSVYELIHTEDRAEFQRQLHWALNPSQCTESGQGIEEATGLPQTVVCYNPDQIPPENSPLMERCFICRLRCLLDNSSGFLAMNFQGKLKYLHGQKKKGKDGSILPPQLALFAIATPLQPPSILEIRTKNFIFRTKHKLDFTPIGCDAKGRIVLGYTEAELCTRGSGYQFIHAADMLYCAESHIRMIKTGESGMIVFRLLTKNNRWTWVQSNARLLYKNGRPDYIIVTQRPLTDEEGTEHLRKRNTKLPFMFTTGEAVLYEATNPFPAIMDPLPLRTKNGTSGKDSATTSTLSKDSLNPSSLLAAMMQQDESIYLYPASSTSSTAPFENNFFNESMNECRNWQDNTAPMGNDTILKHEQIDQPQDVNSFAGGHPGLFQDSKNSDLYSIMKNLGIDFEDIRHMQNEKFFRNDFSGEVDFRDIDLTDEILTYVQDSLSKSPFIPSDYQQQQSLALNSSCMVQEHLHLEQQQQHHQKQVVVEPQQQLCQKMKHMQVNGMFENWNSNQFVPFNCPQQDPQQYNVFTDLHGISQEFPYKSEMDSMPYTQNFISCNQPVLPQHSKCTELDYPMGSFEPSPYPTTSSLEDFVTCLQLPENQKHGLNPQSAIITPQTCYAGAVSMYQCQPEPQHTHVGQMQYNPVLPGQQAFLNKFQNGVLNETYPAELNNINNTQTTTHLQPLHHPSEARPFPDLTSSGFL

Consider `C=C(C)C(=O)Nc1ccc(Cl)c(Cl)c1`, for which the Potency in assay [1] is 49.1 µM (active) and 54.3 µM (active); in [7] it was 69.3 µM (active) and 68.3 µM (active); in assay [11] it was 69.3 µM (active) and 54.3 µM (active); in [12], 19.5 µM (active) and 27.2 µM (active). Besides, the Potency result in [2], in assay [3], in [5], in assay [6], in [8] and in assay [9] was “inactive” throughout. The Potency entry in assay [10] was “inactive”. The result in assay [4], in [13], in assay [14] and in assay [15] was inactive.

As to `CC(c1cc2ccccc2s1)N(O)C(N)=O` (stereo unspecified), the Potency result in assay [1], in assay [2], in assay [3], in [5], in assay [6] and in assay [7] was “inactive” each time. For the same molecule, the Potency entry in [8], in assay [9], in [10] and in assay [12] was “inactive” in each case. Moreover, the outcome in assay [4], in [16], in assay [17], in assay [14] and in [15] was inactive.

Take `O=S(=O)(O)c1ccc2ccccc2c1`: the Potency entry in [1], in assay [2], in assay [3], in assay [5], in assay [6] and in assay [7] was “inactive” in each case. For the same molecule, the Potency entry in assay [8], in [9], in assay [10], in [12] and in assay [19] was “inactive” throughout. The molecule was called inactive in assay [4], in [16], in assay [18], in [17], in assay [13] and in assay [14]. Moreover, the molecule was classed as inactive in assay [15].

For the molecule `CC(O)COCC(C)O` (stereo unspecified), the Potency result in assay [1], in assay [2], in assay [3], in [5], in assay [6] and in assay [7] was “inactive” throughout. For the same molecule, the Potency entry in [8], in assay [9], in assay [10], in [11], in assay [12] and in assay [19] was “inactive” throughout. Besides, the call in [16], in assay [18], in assay [20], in [17], in assay [14] and in assay [15] was inactive.

For the molecule `O=C(O)c1ccccc1C(c1ccc(O)cc1)c1ccc(O)cc1`, the Potency entry in assay [1], in assay [2], in assay [3], in assay [5], in assay [6] and in assay [7] was “inactive” throughout. Moreover, the Potency result in assay [8], in assay [9], in assay [10], in assay [11] and in [19] was “inactive” in each case. The call in assay [16], in assay [18], in [13], in [14] and in assay [15] was inactive.

`Nc1ccccc1[N+](=O)[O-]`: the Potency result in assay [1], in assay [2], in assay [8], in [9], in assay [10] and in [11] was “inactive” throughout. For the same molecule, the Potency entry in [12] and in [19] was “inactive” each time. Besides, the call in assay [4], in [16], in [18], in [17], in assay [13] and in [14] was inactive. Moreover, in assay [15], the outcome was inactive.

Take `O=C1CCC(N2C(=O)c3ccccc3C2=O)C(=O)N1` (stereo unspecified): the Potency result in assay [1], in assay [2], in assay [8], in assay [9], in [10] and in assay [11] was “inactive” throughout. The Potency entry in assay [12] and in [19] was “inactive” each time. Moreover, the molecule was called inactive in [4], in assay [16], in assay [18], in assay [20], in [17] and in [13]. The outcome in assay [14] and in [15] was inactive.

Turning to `O=C(O)c1ccc(C(=O)O)cc1`, the Potency entry in [1], in assay [2], in assay [8], in [9], in assay [10] and in assay [11] was “inactive” throughout. The Potency entry in assay [12] and in [19] was “inactive” in each case. The molecule was classed as inactive in assay [4], in assay [16], in [18], in assay [17], in [13] and in assay [14]. Moreover, in [15], the outcome was inactive.

For `Cc1ccc(S(N)(=O)=O)cc1`, the Potency entry in [1], in assay [2], in assay [8], in assay [9], in [10] and in [11] was “inactive” throughout. The Potency result in [12] and in assay [19] was “inactive” in each case. In addition, the molecule was called inactive in assay [4], in [16], in assay [18], in assay [20], in [17] and in assay [13]. The molecule was called inactive in assay [14] and in assay [15].

As for `CCCCCC(N)=O`, the Potency entry in assay [1], in [2], in assay [8], in assay [9], in assay [10] and in assay [11] was “inactive” each time. In addition, in [12], the Potency result is “inactive”. Further, the molecule was classed as inactive in assay [4], in assay [16], in assay [18], in assay [20], in assay [17] and in [13]. In addition, the call in [14] and in assay [15] was inactive.

In the case of `O=P(OC(CCl)CCl)(OC(CCl)CCl)OC(CCl)CCl`, the Potency was 61.1 µM (active) in assay [1] and 54.9 µM [inhibitor] (active) in [3]. Besides, the Potency entry in assay [2], in [5], in assay [6], in assay [7], in [8] and in [10] was “inactive” in each case. Further, the Potency entry in [11], in assay [12] and in [19] was “inactive” each time. Moreover, the molecule was called inactive in assay [4], in assay [16], in assay [18], in [17], in assay [14] and in assay [15].
